Calls of active or inactive are those of the source. Unless noted, the rule behind the calls is not given here.
Tests used:
[1] = compounds binding Alexa647 anti-His antibody – biochemical, small-molecule microarray, 635 nm fluorescence, artefact control for SMM control protein annotation, primary screen (AID 1128); details: higher = more signal;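 note: score merges feature fluorescence with signal-to-noise for each printed compound spot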
[2] = test system: Human papillomavirus type 1a E7 protein (residues 1-88); test: HPV1a E7 small-molecule binders, primary screen, biochemical, small-molecule microarray, residues 1-88, 635 nm (AID 1129); details: small-molecule microarray binding, fluorescence 635 nm; higher = more signal
[3] = target: Focal adhesion kinase 1 (Homo sapiens) (UniProt Q05397); test: PTK2 protein binding on printed compound slides – biochemical, small-molecule microarray, 635/667 nm fluorescence, BSA, DTT, primary screen (AID 1130); details: 635 nm fluorescence, higher = more signal;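 note: composite of spot emission at 667 nm and signal to noise over triplicate slides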
Chain of Focal adhesion kinase 1 (Homo sapiens) (Q05397 whole entry, looked up): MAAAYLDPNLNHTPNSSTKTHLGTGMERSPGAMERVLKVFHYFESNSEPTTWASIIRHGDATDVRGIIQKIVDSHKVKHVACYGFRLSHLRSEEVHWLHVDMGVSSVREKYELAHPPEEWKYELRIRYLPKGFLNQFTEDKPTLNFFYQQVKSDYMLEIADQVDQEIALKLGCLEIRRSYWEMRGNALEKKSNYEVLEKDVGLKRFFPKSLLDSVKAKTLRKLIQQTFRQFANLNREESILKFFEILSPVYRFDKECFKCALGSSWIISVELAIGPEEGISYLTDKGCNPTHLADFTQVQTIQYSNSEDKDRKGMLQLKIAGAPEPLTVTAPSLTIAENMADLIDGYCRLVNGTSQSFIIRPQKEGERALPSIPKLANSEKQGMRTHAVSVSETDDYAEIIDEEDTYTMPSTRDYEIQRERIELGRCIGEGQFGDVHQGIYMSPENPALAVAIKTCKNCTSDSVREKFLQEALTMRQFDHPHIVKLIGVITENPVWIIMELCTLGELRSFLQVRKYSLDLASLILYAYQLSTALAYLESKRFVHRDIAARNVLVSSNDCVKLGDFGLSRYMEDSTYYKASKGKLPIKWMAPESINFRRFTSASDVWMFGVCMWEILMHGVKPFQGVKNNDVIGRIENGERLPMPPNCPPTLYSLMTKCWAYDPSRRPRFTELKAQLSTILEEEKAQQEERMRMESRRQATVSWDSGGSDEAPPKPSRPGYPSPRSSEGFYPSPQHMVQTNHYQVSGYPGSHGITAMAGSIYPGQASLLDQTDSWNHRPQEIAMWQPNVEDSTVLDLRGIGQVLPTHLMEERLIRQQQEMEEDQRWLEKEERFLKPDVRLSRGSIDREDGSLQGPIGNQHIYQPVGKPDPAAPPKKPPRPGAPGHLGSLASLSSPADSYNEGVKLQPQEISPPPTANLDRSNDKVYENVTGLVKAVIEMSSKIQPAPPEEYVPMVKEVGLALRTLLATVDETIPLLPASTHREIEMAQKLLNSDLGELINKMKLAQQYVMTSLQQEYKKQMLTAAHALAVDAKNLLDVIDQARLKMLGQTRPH

[4] = test system: Fibrinogen (Alexa647-labelled); test: Alexa647-fibrinogen binding to printed small molecules – biochemical, small-molecule microarray, 635/667 nm fluorescence, artefact control for SMM control-protein annotation, profiling panel (AID 1131); details: fibrinogen-A647 binding fluorescence, higher = more signal;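 note: z-score merges 667 nm fluorescence with per-spot signal-to-noise over triplicate slides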
[5] = target: Follistatin (Homo sapiens) (UniProt P19883); test: FST protein binding to printed compounds – biochemical, small-molecule microarray, 635/667 nm fluorescence, primary screen (AID 1132); details: 635 nm fluorescence, higher = more signal
Chain of Follistatin (Homo sapiens) (P19883 whole entry, looked up): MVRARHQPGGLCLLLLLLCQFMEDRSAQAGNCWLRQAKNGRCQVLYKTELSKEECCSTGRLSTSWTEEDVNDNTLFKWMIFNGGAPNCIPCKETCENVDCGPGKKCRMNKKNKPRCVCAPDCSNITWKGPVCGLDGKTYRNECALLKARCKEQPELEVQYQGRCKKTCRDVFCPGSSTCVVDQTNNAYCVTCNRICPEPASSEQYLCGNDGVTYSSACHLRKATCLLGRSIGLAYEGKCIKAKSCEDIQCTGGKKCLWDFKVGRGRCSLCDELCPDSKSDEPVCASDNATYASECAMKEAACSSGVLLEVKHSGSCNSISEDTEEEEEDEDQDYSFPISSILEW

[6] = target: Fibroblast growth factor 2 (Homo sapiens) (UniProt P09038); test: basic fibroblast growth factor binding to printed compounds – biochemical, small-molecule microarray, 635/667 nm fluorescence, primary screen (AID 1133); details: FGF2, fluorescence 635/667, higher = more signal
Chain of Fibroblast growth factor 2 (Homo sapiens) (P09038 whole entry, looked up): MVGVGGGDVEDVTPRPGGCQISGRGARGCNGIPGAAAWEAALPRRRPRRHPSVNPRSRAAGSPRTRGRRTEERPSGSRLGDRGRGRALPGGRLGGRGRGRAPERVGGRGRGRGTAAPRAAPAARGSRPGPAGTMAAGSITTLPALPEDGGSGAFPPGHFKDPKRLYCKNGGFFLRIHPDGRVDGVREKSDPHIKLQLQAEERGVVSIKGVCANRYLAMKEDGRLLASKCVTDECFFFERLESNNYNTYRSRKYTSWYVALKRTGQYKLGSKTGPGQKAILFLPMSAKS

[7] = JC-1 mitochondrial potential readout, lung cancer cells – cell-based, A549, JC-1 fluorescence, basal, 24 h, 100 nL, profiling panel (AID 1138); details: higher = more signal;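 note: A549 lung adenocarcinoma cells under basal conditions with no added stimulus; test concentration not given here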
Lefty1 = Lefty1 protein binding to printed compounds – biochemical, small-molecule microarray, 635/667 nm fluorescence, primary screen (AID 1139); details: fluorescence 635/667, higher = more signal
[8] = test system: wheat germ agglutinin (Triticum aestivum), Alexa647-labelled; test: Alexa647-WGA lectin binding to printed small molecules – biochemical, small-molecule microarray, 635/667 nm fluorescence, artefact control for SMM control-protein annotation, profiling panel (AID 1140); details: WGA-A647 binding, 635 nm fluorescence, higher = more signal;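 note: score merges 667 nm feature emission with signal to noise over triplicate slides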
[9] = target: Luciferin 4-monooxygenase (Photinus pyralis) (UniProt P08659); test: inhibition of purified Photinus pyralis luciferase – biochemical, luminescence, purified enzyme, 2006 set, primary screen (AID 1141); details: purified firefly luciferase, SteadyGlo luminescence, 30 min; higher = more signal, called active from +8 up or from −8 down;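 note: cell-free assay with purified firefly luciferase at 100 ng per well in PBS; test concentration not given here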
Chain of Luciferin 4-monooxygenase (Photinus pyralis) (P08659 whole entry, looked up): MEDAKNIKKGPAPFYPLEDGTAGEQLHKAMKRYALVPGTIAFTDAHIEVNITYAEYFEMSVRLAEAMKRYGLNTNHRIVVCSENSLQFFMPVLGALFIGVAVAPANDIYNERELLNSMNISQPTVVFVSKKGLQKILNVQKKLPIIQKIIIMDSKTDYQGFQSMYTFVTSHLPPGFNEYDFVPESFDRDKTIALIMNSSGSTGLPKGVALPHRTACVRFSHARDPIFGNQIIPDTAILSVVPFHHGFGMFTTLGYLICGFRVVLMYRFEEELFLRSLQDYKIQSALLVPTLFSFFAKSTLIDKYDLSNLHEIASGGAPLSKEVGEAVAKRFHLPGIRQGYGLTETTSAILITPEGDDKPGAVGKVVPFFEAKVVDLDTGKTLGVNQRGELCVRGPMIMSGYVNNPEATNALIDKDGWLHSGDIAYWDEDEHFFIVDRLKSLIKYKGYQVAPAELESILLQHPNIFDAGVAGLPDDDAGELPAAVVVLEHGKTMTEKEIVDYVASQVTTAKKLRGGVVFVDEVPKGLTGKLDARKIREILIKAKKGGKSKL

[10] = test system: Wnt5a (protein binding on small-molecule microarray); test: small molecules binding Wnt5a protein – biophysical, small-molecule microarray, 635/667 nm fluorescence, primary screen (AID 1142); details: 635 nm fluorescence, higher = more signal;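 note: fluorescence read at 667 nm with signal to noise per printed feature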
[11] = ATP-based viability of Huh7 replicon cells – cell-based, CellTiter-Glo luminescence, basal, 48 h, cytotoxicity control for HCV replication inhibitor project, primary screen (AID 1143); details: higher = more signal, called active from +8 up or from −8 down;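 note: Huh7 hepatoma cells carrying a hepatitis C replication reporter with no stimulus; test concentration not given here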
[12] = Pseudomonas biofilm growth suppression – PAO1 strain, BacTiter-Glo luminescence, LB-PBS, primary screen (AID 1144); details: P. aeruginosa PAO1 biofilm, 12 h, higher = more signal
[13] = basal CRE-LacZ reporter activity in PC12 – cell-based, unstimulated, primary screen (AID 1145); details: no forskolin, luminescence, 4.5 h, higher = more signal, called active from +8 up or from −8 down
[14] = forskolin-driven CRE-LacZ activity in PC12 – cell-based, CRE-LacZ reporter, forskolin-stimulated, primary screen (AID 1146); details: luminescence, 4.5 h, higher = more signal, called active from +8 up or from −8 down;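 note: PC12 cells with 6xCRE LacZ reporter stimulated by forskolin 10 µM; beta-galactosidase reporter signal reflecting CREB driven transcription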
[15] = target: Streptavidin (Streptomyces avidinii) (UniProt P22629); test: compounds binding control protein streptavidin – biophysical, small-molecule microarray, 635/667 nm fluorescence, artefact control for SMM compound annotation, primary screen (AID 1147); details: higher = more signal;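 note: signal reflects streptavidin binding to arrayed compounds as a control protein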
Chain of Streptavidin (Streptomyces avidinii) (P22629 whole entry, looked up): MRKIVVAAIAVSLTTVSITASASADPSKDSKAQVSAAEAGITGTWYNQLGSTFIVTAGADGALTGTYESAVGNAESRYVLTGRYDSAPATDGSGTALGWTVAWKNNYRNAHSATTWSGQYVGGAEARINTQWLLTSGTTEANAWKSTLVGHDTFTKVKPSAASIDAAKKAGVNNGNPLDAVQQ

[16] = probe aInhba binding on compound microarray – biochemical, small-molecule microarray, 635/667 nm fluorescence, primary screen (AID 1148); details: higher = more signal;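 note: score merges 667nm spot fluorescence with signal-to-noise for antibody binding to printed compounds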
Torsin-1A (Homo sapiens) [17] = target: Torsin-1A (Homo sapiens) (UniProt O14656); test: TOR1A wild-type binding on microarray – cell lysate, small-molecule microarray, lysate, 635/667 nm, primary screen (AID 1149); details: COS7 hTOR1A-WT lysate, 635 nm fluorescence, higher = more signal
Chain of Torsin-1A (Homo sapiens) (O14656 whole entry, looked up): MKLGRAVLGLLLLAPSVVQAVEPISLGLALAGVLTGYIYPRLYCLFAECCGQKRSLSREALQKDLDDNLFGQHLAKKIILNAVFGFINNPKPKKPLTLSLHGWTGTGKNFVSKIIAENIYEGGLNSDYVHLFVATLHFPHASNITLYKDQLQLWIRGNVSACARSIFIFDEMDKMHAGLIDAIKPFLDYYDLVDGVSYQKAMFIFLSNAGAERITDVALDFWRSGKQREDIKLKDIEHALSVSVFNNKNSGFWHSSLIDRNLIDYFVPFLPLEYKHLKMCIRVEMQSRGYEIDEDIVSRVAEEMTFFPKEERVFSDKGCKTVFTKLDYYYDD

Torsin-1A (Homo sapiens) [18] = target: Torsin-1A (Homo sapiens) (UniProt O14656); test: torsin A mutant lysate binding on microarrays – cell lysate, small-molecule microarray, COS7 lysate, 635/667 nm fluorescence, primary screen (AID 1150); details: COS7 hTOR1A mutant lysate, 635 nm fluorescence, higher = more signal;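 note: score pools 667 nm emission and signal to noise measuring lysate protein binding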
[19] = test system: Sonic hedgehog protein (Shh); test: Sonic hedgehog microarray binding compounds – biochemical, small-molecule microarray, 635/667 nm fluorescence, primary screen (AID 1151); details: 635 nm fluorescence, higher = more signal;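 note: Shh protein binding to compounds spotted on small-molecule microarray slides; score combines spot fluorescence intensity with signal-to-noise across triplicate slides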

Compound | composite z-score [1] | composite z-score [2] | composite z-score [3] | composite z-score [4] | composite z-score [5] | composite z-score [6] | z-score [7] | composite z-score (Lefty1) | composite z-score [8] | z-score [9] | composite z-score [10] | z-score [11] | z-score [12] | z-score [13] | z-score [14] | composite z-score [15] | composite z-score [16] | composite z-score (Torsin-1A (Homo sapiens) [17]) | composite z-score (Torsin-1A (Homo sapiens) [18]) | composite z-score [19]
CCOC(=O)[C@H](CC(C)C)NC(=O)CCC1CC(OC(=O)NCCc2ccc(F)cc2)CC2(CCCC(COC(=O)NCCc3ccccc3OC)O2)O1 (stereo not given in full) | 1.35 | 0.903 | 0.0376 | 0.956 | 0.236 | 0.399 | 0.848 | 0.522 | 0.0393 | 0.109 (inactive) | 0.145 | -0.451 (inactive) | -0.256 (inactive) | 1.64 (inactive) | 0.135 (inactive) | 0.805 | -0.0736 | 0.0877 | 0.528 | 0.567
CSCC[C@@H]1NC(=O)CC=C[C@@H](C)COC(=O)[C@@H](C)COC1=O | -0.888 | -1.81 | -0.948 | -2.46 | 0.556 | 0.0867 | 1.31 | -0.0168 | -1.71 | -0.343 (inactive) | -0.0993 | -0.184 (inactive) | 0.117 (inactive) | -0.476 (inactive) | -0.846 (inactive) | -1.03 | -0.0736 | 2.66 | 2.1 | 1.81
CC(C)CON=C1C[C@@H](O)[C@@H](O)[C@@H]2[C@@H]3C(=O)N(Cc4ccc5c(c4)OCO5)C(=O)[C@@H]3CC[C@H]12 | 0.193 | 0.689 | 0.0874 | 0.237 | 0.707 | 0.914 | -0.72 | 0.831 | -0.0178 | 1.26 (inactive) | 0.365 | -0.365 (inactive) | 1.01 (inactive) | 0.242 (inactive) | 0.201 (inactive) | 1.23 | -0.0589 | 0.217 | 0.739 | 1.45
CCOC(=O)CCN1C(=O)[C@H]2[C@H]3[C@H](O)[C@H](O)CC(=NOCC(C)C)[C@H]3CC[C@H]2C1=O | -0.0537 | -0.204 | -0.0454 | 0.416 | -0.143 | -0.0435 | 0.46 | -0.0892 | 0.293 | -0.562 (inactive) | 0.0106 | 0.0793 (inactive) | 0.256 (inactive) | -0.0187 (inactive) | 0.357 (inactive) | -0.0341 | -0.159 | 0.47 | -0.5 | -0.249
COc1cccc([C@H]2Oc3ccc(OC)cc3C(=NOC[C@@H](O)COCc3ccco3)[C@@H]2O)c1 | 0.232 | -1.3 | 0.3 | -2.19 | -0.707 | -0.51 | -0.843 | -0.488 | -0.418 | -2.4 (inactive) | -0.217 | -0.564 (inactive) | 0.357 (inactive) | 4.9 (inactive) | 0.493 (inactive) | -0.903 | -0.205 | -1.7 | -1.38 | -0.0734
CCOC(=O)[C@H](CC(C)C)NC(=O)CCC1CC(OC(=O)NCc2ccc3c(c2)OCO3)CC2(CCCC(COC(=O)NCC3CCCCC3)O2)O1 (stereo not given in full) | 1.18 | 0.939 | -0.217 | -0.195 | 1.18 | 0.928 | 0.0853 | 1.63 | 0.584 | 0.885 (inactive) | 0.222 | -1.86 (inactive) | -0.0968 (inactive) | -0.0732 (inactive) | 0.389 (inactive) | 0.354 | 0.0471 | 0.0886 | 0.392 | 1.52
CCOC(=O)[C@H](CC(C)C)NC(=O)CCC1CC(OC(=O)NCCc2ccc(F)cc2)CC2(CCCC(COC(=O)NCCc3ccc(Cl)cc3)O2)O1 (stereo not given in full) | 0.704 | 0.596 | 0.688 | 0.75 | 0.692 | 0.84 | -0.156 | 1.34 | 0.61 | 0.442 (inactive) | 0.555 | -1.54 (inactive) | -0.204 (inactive) | 1.75 (inactive) | 0.214 (inactive) | 0.645 | -0.125 | 0.601 | 0.385 | 1.62
CC(C)(C)N1C(=O)[C@H]2[C@H]3[C@H](O)C=CC(=O)[C@@H]3CC[C@H]2C1=O | 0.204 | 0.025 | -0.258 | 0.347 | 0.39 | 0.255 | 0.109 | 0.461 | 0.0896 | -0.753 (inactive) | 0.307 | 0.536 (inactive) | 0.0768 (inactive) | 1.06 (inactive) | -0.0003 (inactive) | 0.4 | -0.128 | 0.281 | 0.252 | 0.521
CC(C)=NO[C@H](C)c1cn([C@H](CO)Cc2ccccc2)nn1 | 1.28 | 0.464 | 0.548 | 0.991 | 0.139 | 0.137 | -0.34 | 0.137 | -0.026 | -1.69 (inactive) | -0.179 | -0.684 (inactive) | 0.159 (inactive) | 1.61 (inactive) | 0.112 (inactive) | 1.14 | -0.0178 | -0.232 | 0.015 | -0.195
Cc1cc2c(c(=O)o1)[C@@H](O)[C@H]1O[C@H]1C2=O | 0.432 | 0.281 | 0.123 | -0.116 | 0.629 | 0.374 | -1.32 | 1.32 | 0.201 | 0.476 (inactive) | 0.149 | 0.773 (inactive) | 0.0297 (inactive) | -0.255 (inactive) | 0.0917 (inactive) | 0.361 | 0.0073 | 0.102 | 0.253 | 1.1
